# Activity calls are given as the source filed them. Unless noted, the rule behind the calls is not given here.
# Legend:
# [1] = resazurin metabolic signal in HepG2 cells – cell-based, resazurin fluorescence, 24 h, PK04 Diversity Set, profiling panel (AID 1172); settings: HepG2 viability, higher = more signal; note: test concentration not given here
# [2] = budding yeast growth changes without added modifier – OD600, strain BY4716, 24 h, basal condition, primary screen (AID 1173); settings: S. cerevisiae BY4716 growth, OD600, 24 h; higher = more signal, called active from +8 up or from −8 down
# [3] = viability profiling in MM1S myeloma cells – cell-based, resazurin fluorescence, basal, 24 h, PK04 Diversity Set, profiling panel (AID 1174); settings: higher = more signal, called active from +8 up or from −8 down;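 note: MM1S multiple myeloma cell line; test concentration not given here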
# [4] = target: Dihydroorotate dehydrogenase (quinone), mitochondrial (Plasmodium falciparum (isolate 3D7)) (UniProt Q08210); experiment: inhibition of P. falciparum DHODH – biochemical, C-terminal His tag, absorbance 600 nm, primary screen (AID 1175); settings: PfDHODH enzyme, DCIP absorbance 600 nm; higher = more signal, called active from +8 up or from −8 down;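 note: recombinant parasite enzyme with a five histidine tag at its C terminus; test concentration not given here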
# [5] = inhibition of PAO1 biofilm formation – strain PAO1, LB-PBS medium, absorbance 600 nm, primary screen (AID 1176); note: test concentration not given here; settings: P. aeruginosa PAO1 growth/biofilm, A600, 12 h; higher = more signal
# [6] = growth modulation of vineyard yeast isolate – strain RM11-1a, OD600, basal, 24 h, primary screen (AID 1177);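 note: cultures grown under basal conditions with no added stressor; test concentration not given here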; settings: S. cerevisiae RM11-1a growth, OD600, 24 h; higher = more signal, called active from +8 up or from −8 down
# [7] = growth of efflux-deficient E. coli DRC39 – strain DRC39, OD650, 24 h, E. coli filamentation inducers, primary screen (AID 1178);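 note: growth measured as culture turbidity by optical density at 650 nm; test concentration not given here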; settings: E. coli DRC39 acrAB, higher = more signal, called active from +8 up or from −8 down
# [8] = growth of efflux-deficient E. coli DRC39 – strain DRC39, OD650, 48 h, E. coli filamentation inducers, primary screen (AID 1179);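 note: screen aims at cell division blockers that make cells filament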; settings: E. coli DRC39 delta-acrAB growth, higher = more signal, called active from +8 up or from −8 down
# [9] = viability profiling in RPMI8226 myeloma cells – cell-based, resazurin fluorescence, basal, 24 h, PK04 Diversity Set, profiling panel (AID 1180); settings: higher = more signal;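 note: RPMI8826 multiple myeloma cell line at 5000 cells per well; test concentration not given here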
# [10] = target: E3 ubiquitin-protein ligase XIAP (Homo sapiens) (UniProt P98170); experiment: small molecules binding XIAP protein – biophysical, small-molecule microarray, fluorescence 635 nm, primary screen (AID 1181); settings: higher = more signal;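 note: score merges 667 nm emission and signal to noise over triplicate slides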
# Chain of E3 ubiquitin-protein ligase XIAP (Homo sapiens) (P98170 whole entry, looked up): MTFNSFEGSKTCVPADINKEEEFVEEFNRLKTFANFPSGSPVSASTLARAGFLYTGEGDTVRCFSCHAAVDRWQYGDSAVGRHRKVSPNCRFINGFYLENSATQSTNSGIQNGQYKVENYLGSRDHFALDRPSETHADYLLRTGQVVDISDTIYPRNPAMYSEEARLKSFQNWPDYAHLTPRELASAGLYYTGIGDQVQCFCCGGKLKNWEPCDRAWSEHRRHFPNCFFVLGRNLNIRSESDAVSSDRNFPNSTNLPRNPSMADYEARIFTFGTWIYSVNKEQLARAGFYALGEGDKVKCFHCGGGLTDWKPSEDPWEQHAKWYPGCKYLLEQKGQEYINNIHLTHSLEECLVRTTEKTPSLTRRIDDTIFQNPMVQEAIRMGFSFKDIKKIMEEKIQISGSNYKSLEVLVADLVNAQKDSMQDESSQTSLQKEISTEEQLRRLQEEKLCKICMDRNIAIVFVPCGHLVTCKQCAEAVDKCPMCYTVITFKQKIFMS
# Chain of Dihydroorotate dehydrogenase (quinone), mitochondrial (Plasmodium falciparum (isolate 3D7)) (Q08210 whole entry, looked up): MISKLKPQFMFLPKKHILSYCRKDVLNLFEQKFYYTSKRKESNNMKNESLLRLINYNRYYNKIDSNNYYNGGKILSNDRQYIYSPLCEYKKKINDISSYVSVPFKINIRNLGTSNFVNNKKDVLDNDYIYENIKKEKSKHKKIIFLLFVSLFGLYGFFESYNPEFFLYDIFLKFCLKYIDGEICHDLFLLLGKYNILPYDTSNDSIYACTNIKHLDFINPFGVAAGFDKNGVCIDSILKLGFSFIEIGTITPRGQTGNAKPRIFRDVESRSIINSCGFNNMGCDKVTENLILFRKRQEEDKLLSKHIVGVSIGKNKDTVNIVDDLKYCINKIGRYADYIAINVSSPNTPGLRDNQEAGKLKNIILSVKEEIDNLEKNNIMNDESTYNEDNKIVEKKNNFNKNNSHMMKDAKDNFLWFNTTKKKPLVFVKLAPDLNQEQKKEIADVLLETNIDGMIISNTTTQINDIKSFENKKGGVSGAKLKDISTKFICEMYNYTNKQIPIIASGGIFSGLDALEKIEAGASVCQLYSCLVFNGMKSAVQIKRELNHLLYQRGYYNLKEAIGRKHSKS
SMILES,z-score [1],z-score [2],z-score [3],composite z-score [4],z-score [5],z-score [6],z-score [7],z-score [8],z-score [9],composite z-score [10]
CC(C)N1CC=CC23O[C@@H]4/C=C\CCCOC(=O)C4[C@H]2C(=O)N(CCCCCCO)[C@@H]3C1=O (stereo not given in full),0.95,-1.13 (inactive),1.3 (inactive),-0.475 (inactive),-0.401 (inactive),0.0759 (inactive),1.62 (inactive),1.93 (inactive),0.708,0.0537
C=C(COC)C(=O)CC[C@@H](OC(=O)c1cccnc1)c1ccccc1OCCO,-0.956,-0.585 (inactive),-3.09 (inactive),-0.4 (inactive),0.519 (inactive),-0.0421 (inactive),0.325 (inactive),0.206 (inactive),-3.63,-0.0663
CCOC(=O)C1=CCN(S(=O)(=O)c2ccc(C)cc2)C1c1ccccc1 (stereo not given),-0.17,0.218 (inactive),-0.612 (inactive),-0.551 (inactive),0.449 (inactive),0.58 (inactive),-0.564 (inactive),-0.359 (inactive),-1.01,-0.0957
CCCCC(=C=CC[C@H](O)c1ccc(OCCO)cc1)C[C@H](O)COCc1ccccc1,-0.0002,-1.36 (inactive),0.0233 (inactive),-0.624 (inactive),0.0964 (inactive),0.556 (inactive),1.05 (inactive),0.529 (inactive),0.676,0.0122
C=C(/C(=C/C[C@H](OC(=O)c1ccncc1)c1cccc(OCCO)c1)c1cnc2ccccc2c1)C(C)C,-0.982,-18.5 (active),-1.09 (inactive),-25.3 (active),0.285 (inactive),-22.1 (active),0.116 (inactive),-0.147 (inactive),-0.911,0.329
CCCCC(=C=CC[C@H](O)c1ccc(OCCO)cc1)C[C@H](O)c1cc(Cl)cc(Cl)c1O,0.984,-4.58 (inactive),0.437 (inactive),-1.74 (inactive),0.579 (inactive),-0.674 (inactive),0.947 (inactive),0.514 (inactive),1.36,-0.0773
CN1C(=O)C2C=CC(C(O)c3cc(C(F)(F)F)cc(C(F)(F)F)c3)N(NC(=O)OC(C)(C)C)C2C1=O (stereo not given),-0.725,-0.752 (inactive),-0.117 (inactive),-0.251 (inactive),-0.379 (inactive),0.215 (inactive),-0.676 (inactive),-1.22 (inactive),0.349,0.394
COC(=O)C(CC#Cc1ccc2c(c1)[C@]1(C(=O)N2)[C@H](c2ccc(O)cc2)N2[C@H](c3ccccc3)[C@H](c3ccccc3)OC(=O)[C@H]2[C@@H]1C(=O)N1CCCCCCC1)C(=O)OC,-0.123,0.303 (inactive),-0.961 (inactive),-7.28 (inactive),1.6 (inactive),0.27 (inactive),0.196 (inactive),-0.0767 (inactive),-3.94,0.557
C[C@]1(C(=O)NCC(F)(F)F)c2ccccc2C(=O)N(Cc2ccccc2)[C@H]1c1ccc(CO)cc1,-0.398,0.0742 (inactive),0.525 (inactive),0.721 (inactive),-0.0807 (inactive),0.433 (inactive),0.242 (inactive),0.824 (inactive),0.937,-0.102
C=C(/C(=C/C[C@H](OC(=O)c1ccncc1)c1ccccc1OCCO)c1cnc2ccccc2c1)C(C)C,0.495,-0.147 (inactive),-0.632 (inactive),-3.77 (inactive),1.07 (inactive),-0.07 (inactive),0.395 (inactive),0.313 (inactive),0.262,-0.0771
COc1cc(CO)cc(I)c1O[C@H]1C=C(C(=O)NCCO)C[C@@H](NCC2CCCCC2)[C@@H]1O,0.361,-0.964 (inactive),-0.221 (inactive),-0.257 (inactive),-0.107 (inactive),-0.489 (inactive),1.45 (inactive),0.866 (inactive),0.428,0.0831
CCCCCN1CC=CC23O[C@@H]4C=CCOC(=O)[C@@H]4[C@H]2C(=O)N(CCO)[C@@H]3C1=O (stereo not given in full),0.815,0.201 (inactive),0.0974 (inactive),-0.693 (inactive),0.398 (inactive),-0.454 (inactive),-0.0666 (inactive),-0.193 (inactive),0.229,0.307
NC(=O)N1C(=O)C2C(C1=O)C1C=C(CCCO)C2C(C2CC2)N1Cc1cccc(OC(F)(F)F)c1 (stereo not given),-0.807,-1.33 (inactive),-0.217 (inactive),-1.26 (inactive),-0.0585 (inactive),-0.0011 (inactive),-0.149 (inactive),-0.508 (inactive),-0.762,0.312
